MsrA inh: bovine MsrA inhibition | inhibition, % at 15.5 µM | purified bovine MsrA, absorbance read-out | 360,000 compounds, 0.75% hits; in the data active means inhibition above about 4.5%;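 further: 0% = vehicle wells with enzyme and 100% = reference inhibitor wells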
DAGLB inh: diacylglycerol lipase beta (human) inhibition. 340,000 compounds, 0.059% hits. inhibition, % at 5.17 µM. HEK293T DAGLB membrane lysate, EnzChek fluorogenic substrate. AID 504411. Q8NCG7; in the data active means inhibition above about 34%;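 further: 0% = enzyme with vehicle and 100% = wells lacking enzyme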
DSG3 Ab inh: human desmoglein-3 autoantibody binding inhibition. DSG3-coupled beads, scFv-anti-DSG3-GFP binding, flow cytometry; active compounds read low. P32926. 310,000 compounds, 0.48% hits. binding (percent of control), % at 10 µM;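 active means binding more than 3 SD below its plate's average and above zero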;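 further: hits lower antibody fragment binding to DSG3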
bovine MsrA act: activates bovine MsrA enzyme | purified bovine MsrA, absorbance read-out | activation, % at 10.6 µM | 360,000 compounds, 0.3% hits | AID 602163; in the data active means activation above about 7.5%;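 further: 0% = vehicle and 100% = reference activator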
rCAG binder: binds r(CAG) RNA repeats; r(CAG) RNA repeat, TO-PRO-1 dye displacement fluorescence; inhibition, % at 3 µM; 370,000 compounds, 1.3% hits; AID 651821;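 active means inhibition above the plate cutoff, the mean of all test compounds on that plate plus 3 SD, cut at about 35% in these data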;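 further: 0% = DMSO alone and 100% = 100 µM mitoxantrone as full dye displacement; higher means more dye released from RNA so lower well fluorescence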
NadD block: NadD (S. aureus) enzyme inhibition. purified NadD enzyme, colorimetric absorbance read-out. inhibition, % at 20 µM. 360,000 compounds, 0.78% hits. AID 602399; in the data active means inhibition above about 26%
NadD inh conf: confirmation of Staphylococcus aureus NadD inhibitors | shares compounds with NadD block | purified S. aureus NadD, colorimetric enzyme assay | inhibition, % at 20 µM | 2,000 compounds, 13% hits | AID 624309; in the data active means inhibition mostly above about 42%, no sharp cut-off; inactive means mostly below about 42%
* = called active by the depositor. This is a sample that favours compounds with a hit; in the whole collection about 3.2% have one here.

For CC(C)c1ccc(Nc2nnc(SCC(=O)Nc3ncc(S(=O)(=O)c4ccc([N+](=O)[O-])cc4)s3)s2)cc1 the results were MsrA inh -0.1, DAGLB inh 1.6, DSG3 Ab inh 96.8, bovine MsrA act -2.1, rCAG binder 8.2, NadD block 36.3* and NadD inh conf 9.0.
Screening Nn1c(SCC(=O)NC2CCCCC2)nnc1-c1cc(-c2ccc(F)cc2)n[nH]1 returned rCAG binder 2.3.
Cc1ccc(NC(=O)CSCC(=O)Nc2cc(S(=O)(=O)N3CCOCC3)ccc2OC(C)C)cc1 was read as MsrA inh -1.2, DAGLB inh 2.3, DSG3 Ab inh 102.2, bovine MsrA act -7.8, rCAG binder 2.0 and NadD block -5.8.
C/C(=N\NS(=O)(=O)c1ccc(C(C)(C)C)cc1)c1ccccc1 was read as MsrA inh 0.6, DAGLB inh -2.7, DSG3 Ab inh 103.4, bovine MsrA act -6.0, rCAG binder 6.8 and NadD block -0.5.
Cc1ccc(Nc2nnc(SCC(=O)Nc3ncc(S(=O)(=O)c4ccc([N+](=O)[O-])cc4)s3)s2)cc1 was read as MsrA inh 0.3, DAGLB inh 4.1, DSG3 Ab inh 94.8, bovine MsrA act -4.2, rCAG binder 14.8, NadD block 45.4* and NadD inh conf 7.8.
`CC(C)(C)OC(=O)CC[C@@H](C(=O)NCCCCCCCCCCC(=O)N1CCN(C(=O)OC(C)(C)C)CC1)n1cc(CCCCCNC(=O)OC(C)(C)C)nn1` gave MsrA inh 1.8, DAGLB inh -3.2, DSG3 Ab inh 96.3, bovine MsrA act -8.8, rCAG binder 1.4, NadD block 32.0* and NadD inh conf -4.1.
`N#CCn1c(Cc2ccccc2)nc2ccccc2c1=O` gave MsrA inh 0.4, DAGLB inh -1.7, DSG3 Ab inh 114.2, bovine MsrA act -0.9, rCAG binder 2.1 and NadD block -2.4.
`COc1cc(CC(=O)Nc2sc3c(c2C(N)=O)CCCC3)cc(OC)c1OC` gave MsrA inh 1.8, DAGLB inh 1.5, DSG3 Ab inh 97.6, bovine MsrA act -2.1, rCAG binder 1.4 and NadD block -2.0.
`COc1ccc2c(c1)N(C)/C(=C1/SC(=NCc3ccccc3)N(c3ccccc3)C1=O)S2` gave MsrA inh 0.8, DAGLB inh -4.1, DSG3 Ab inh 89.3, bovine MsrA act -0.9, rCAG binder 4.7, NadD block 30.6* and NadD inh conf 16.8.
`COC(=O)c1ccc(N2C(c3cc(OC)cc(OC)c3)=Cc3ccc(-c4cccnc4)cc3C2CC(=O)C2CC2)cc1` (stereo not drawn) gave MsrA inh 1.6, bovine MsrA act -5.1, rCAG binder 10.4, NadD block 32.1* and NadD inh conf 22.4.
O=C1NC[C@H](Cc2ccc(O)cc2)N(C[C@@H]2CCCN2C[C@H](Cc2ccc(O)cc2)N2C[C@H](Cc3ccccc3)N(CC3CCCCCC3)C(=O)C2=O)C1=O was read as MsrA inh 0.1, bovine MsrA act 0.5, rCAG binder 11.3, NadD block 45.0* and NadD inh conf 39.5.
`COc1ccc(Cn2ccc3ccc(-c4ccc5ccn(Cc6cccc(F)c6)c5c4)cc32)cc1` gave rCAG binder 21.2.
For CCC(=O)N1CC2(CC(c3cccc(NC(=O)CC(c4ccccc4)c4ccccc4)c3)=NO2)C[C@H]1C(N)=O (stereo partly drawn) the results were MsrA inh -0.5, DAGLB inh 0.3, DSG3 Ab inh 99.6, bovine MsrA act 0.6, rCAG binder 4.7 and NadD block -7.2.
O=C(COC(=O)c1ccc(S(=O)(=O)N2CCCCC2)cc1)NC1CCCCC1 was read as MsrA inh 0.6, DAGLB inh 0.7, DSG3 Ab inh 102.3, bovine MsrA act -2.0, rCAG binder 0.6 and NadD block 2.4.
